Calls of active or inactive are those of the source.
Tests used:
[1] = binders of probe aFSTL3 on microarray, primary screen, stem cell growth factor project, biochemical, small-molecule microarray, fluorescence 635/667 (AID 1064); conditions: higher = more signal;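 further: measures binding of the biotinylated anti-FSTL3 antibody to printed compounds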
[2] = binders from COS7 lysate, DM2A8 probe, primary screen, torsin A project, cell lysate, small-molecule microarray, fluorescence 635/667 (AID 1065); conditions: higher = more signal, COS7 lysate expressing mutant human TOR1A
[3] = binders of probe aFGF2 on microarray, primary screen, stem cell growth factor project, biochemical, small-molecule microarray, fluorescence 635/667 (AID 1067); conditions: higher = more signal;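 further: measures binding of biotinylated aFGF2 protein to printed compounds on slides; z-score merges feature fluorescence and signal-to-noise across triplicate slides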
[4] = binders of probe aFGF10 on microarray, primary screen, stem cell growth factor project, biochemical, small-molecule microarray, fluorescence 635/667 (AID 1071); conditions: higher = more signal;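 further: score merges 667 nm spot intensity and signal to noise from triplicate slides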
[5] = target: Neurogenic locus notch homolog protein 2 (Homo sapiens) (UniProt Q04721); test: Notch2 binders on small-molecule microarrays, primary screen, biochemical, small-molecule microarray, 635 nm fluorescence, stem cell growth factors (AID 1073); conditions: Notch2 binding, higher = more signal
[6] = target: Pro-neuregulin-1, membrane-bound isoform (Homo sapiens) (UniProt Q02297); test: NRG1 binders on small-molecule microarrays, primary screen, psychiatric disease protein project, biochemical, small-molecule microarray, fluorescence 635/667 (AID 1075); conditions: NRG1 binding, 635 nm fluorescence, higher = more signal;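 further: score combines 667 nm spot fluorescence with signal to noise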
[7] = tested on: Neuregulin-1 EGF-like domain; test: binders of neuregulin-1 EGF-like domain, primary screen, biochemical, small-molecule microarray, 635 nm fluorescence (AID 1081); conditions: small-molecule microarray binding, higher = more signal;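 further: binding of the protein to compounds printed on small-molecule microarray slides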
[8] = FRG1 promoter luciferase signal modulators, primary screen, FRG1 inhibition for FSHD, cell-based, C2C12 myotubes, firefly/Renilla luciferase, luminescence (AID 1084); conditions: higher = more signal, called active from +8 up or from −8 down
[9] = binders of probe aFST on microarray, primary screen, stem cell growth factor project, biochemical, small-molecule microarray, fluorescence 635/667 (AID 1086); conditions: higher = more signal;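 further: score merges 667 nm fluorescence with signal-to-noise of each printed compound spot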
[10] = binders of probe aHhip on microarray, primary screen, stem cell growth factor project, biochemical, small-molecule microarray, fluorescence 635/667 (AID 1087); conditions: higher = more signal;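 further: score merges spot fluorescence at 667nm with spot signal to noise ratio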

Sequence of Pro-neuregulin-1, membrane-bound isoform (Homo sapiens) (Q02297 whole entry, looked up, the tested form may be a part, canonical isoform): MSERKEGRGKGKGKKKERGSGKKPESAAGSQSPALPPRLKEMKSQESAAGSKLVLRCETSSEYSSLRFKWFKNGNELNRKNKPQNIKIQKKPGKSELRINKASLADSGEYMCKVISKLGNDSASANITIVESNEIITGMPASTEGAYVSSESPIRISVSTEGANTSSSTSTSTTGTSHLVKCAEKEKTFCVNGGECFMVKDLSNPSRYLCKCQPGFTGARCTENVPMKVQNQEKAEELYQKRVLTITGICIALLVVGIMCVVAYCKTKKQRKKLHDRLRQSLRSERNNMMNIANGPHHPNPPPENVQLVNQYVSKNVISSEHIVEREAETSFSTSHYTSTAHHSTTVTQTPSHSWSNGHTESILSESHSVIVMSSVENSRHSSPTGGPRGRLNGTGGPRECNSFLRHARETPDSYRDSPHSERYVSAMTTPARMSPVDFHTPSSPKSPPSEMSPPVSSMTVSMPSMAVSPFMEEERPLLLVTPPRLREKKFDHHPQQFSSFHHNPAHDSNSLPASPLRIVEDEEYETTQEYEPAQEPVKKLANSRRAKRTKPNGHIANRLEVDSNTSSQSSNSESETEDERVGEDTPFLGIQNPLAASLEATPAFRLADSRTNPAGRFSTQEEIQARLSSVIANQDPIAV
Sequence of Neurogenic locus notch homolog protein 2 (Homo sapiens) (Q04721 whole entry, looked up, canonical isoform): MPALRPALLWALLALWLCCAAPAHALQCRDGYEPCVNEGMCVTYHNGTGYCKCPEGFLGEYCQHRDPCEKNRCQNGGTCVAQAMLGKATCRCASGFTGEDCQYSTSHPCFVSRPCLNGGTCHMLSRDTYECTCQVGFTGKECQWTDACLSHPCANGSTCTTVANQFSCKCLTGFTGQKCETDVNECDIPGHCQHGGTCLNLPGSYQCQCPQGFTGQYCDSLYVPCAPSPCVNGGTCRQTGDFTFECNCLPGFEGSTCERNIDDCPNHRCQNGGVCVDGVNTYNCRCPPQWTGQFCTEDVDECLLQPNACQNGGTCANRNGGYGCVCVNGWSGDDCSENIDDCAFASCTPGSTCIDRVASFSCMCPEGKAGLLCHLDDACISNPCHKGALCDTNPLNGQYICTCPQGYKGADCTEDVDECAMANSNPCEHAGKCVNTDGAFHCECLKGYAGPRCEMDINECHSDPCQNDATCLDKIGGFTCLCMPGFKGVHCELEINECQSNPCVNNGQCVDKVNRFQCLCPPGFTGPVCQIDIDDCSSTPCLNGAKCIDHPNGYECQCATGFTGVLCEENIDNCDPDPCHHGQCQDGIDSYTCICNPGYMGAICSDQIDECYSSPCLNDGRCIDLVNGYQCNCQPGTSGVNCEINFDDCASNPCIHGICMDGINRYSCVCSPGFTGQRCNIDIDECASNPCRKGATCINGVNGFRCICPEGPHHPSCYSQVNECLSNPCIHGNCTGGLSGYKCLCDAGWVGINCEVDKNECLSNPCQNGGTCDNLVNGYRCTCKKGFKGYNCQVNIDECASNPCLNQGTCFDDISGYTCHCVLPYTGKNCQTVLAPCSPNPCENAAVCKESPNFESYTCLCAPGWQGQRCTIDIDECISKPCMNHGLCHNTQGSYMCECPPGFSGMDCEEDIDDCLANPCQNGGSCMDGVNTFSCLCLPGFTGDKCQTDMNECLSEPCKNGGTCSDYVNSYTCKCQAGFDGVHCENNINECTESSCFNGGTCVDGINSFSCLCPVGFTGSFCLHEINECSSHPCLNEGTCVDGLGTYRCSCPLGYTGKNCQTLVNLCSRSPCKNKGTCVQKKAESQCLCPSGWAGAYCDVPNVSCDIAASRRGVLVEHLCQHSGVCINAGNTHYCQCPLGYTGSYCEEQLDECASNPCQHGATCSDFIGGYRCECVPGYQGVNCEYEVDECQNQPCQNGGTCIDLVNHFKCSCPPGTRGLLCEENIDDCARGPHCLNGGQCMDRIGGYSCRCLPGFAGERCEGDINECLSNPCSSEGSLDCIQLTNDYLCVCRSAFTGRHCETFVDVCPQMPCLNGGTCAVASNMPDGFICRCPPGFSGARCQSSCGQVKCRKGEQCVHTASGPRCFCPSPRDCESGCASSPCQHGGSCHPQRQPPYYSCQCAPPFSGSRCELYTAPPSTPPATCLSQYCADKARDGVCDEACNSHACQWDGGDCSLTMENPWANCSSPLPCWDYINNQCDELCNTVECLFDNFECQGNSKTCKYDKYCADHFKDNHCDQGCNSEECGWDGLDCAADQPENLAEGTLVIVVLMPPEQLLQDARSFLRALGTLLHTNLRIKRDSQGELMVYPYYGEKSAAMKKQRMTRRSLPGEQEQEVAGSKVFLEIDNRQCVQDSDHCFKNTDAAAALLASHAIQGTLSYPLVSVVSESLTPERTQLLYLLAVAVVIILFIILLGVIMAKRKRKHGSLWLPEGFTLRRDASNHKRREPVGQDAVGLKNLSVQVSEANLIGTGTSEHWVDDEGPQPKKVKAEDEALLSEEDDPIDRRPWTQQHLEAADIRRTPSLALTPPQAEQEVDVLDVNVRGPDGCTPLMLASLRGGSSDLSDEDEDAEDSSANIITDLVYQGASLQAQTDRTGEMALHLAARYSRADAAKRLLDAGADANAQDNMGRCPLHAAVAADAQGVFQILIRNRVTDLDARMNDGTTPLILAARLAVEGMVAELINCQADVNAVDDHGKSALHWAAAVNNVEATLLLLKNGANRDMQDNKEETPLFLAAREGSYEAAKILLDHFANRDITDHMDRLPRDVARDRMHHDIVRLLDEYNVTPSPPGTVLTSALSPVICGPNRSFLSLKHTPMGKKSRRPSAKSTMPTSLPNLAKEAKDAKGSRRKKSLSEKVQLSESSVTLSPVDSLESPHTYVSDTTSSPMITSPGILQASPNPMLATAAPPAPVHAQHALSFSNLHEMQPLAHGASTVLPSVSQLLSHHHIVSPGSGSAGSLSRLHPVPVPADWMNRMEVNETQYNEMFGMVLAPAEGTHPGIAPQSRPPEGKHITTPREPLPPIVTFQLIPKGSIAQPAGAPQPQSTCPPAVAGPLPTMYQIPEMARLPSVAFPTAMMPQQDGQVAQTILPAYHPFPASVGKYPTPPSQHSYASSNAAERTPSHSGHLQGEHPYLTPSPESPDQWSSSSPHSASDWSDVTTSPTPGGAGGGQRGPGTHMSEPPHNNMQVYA

| SMILES | composite z-score [1] | composite z-score [2] | composite z-score [3] | composite z-score [4] | composite z-score [5] | composite z-score [6] | composite z-score [7] | z-score [8] | composite z-score [9] | composite z-score [10] |
| --- | --- | --- | --- | --- | --- | --- | --- | --- | --- | --- |
| O=C1O[C@@H](c2ccccc2)[C@@H](c2ccccc2)N2[C@@H](c3ccc(O)cc3)[C@]3(C(=O)Nc4ccccc43)[C@@H](C(=O)NC[C@H](O)c3ccccc3)[C@H]12 | -0.263 | 0.606 | -0.141 | 0.0271 | 0.135 | 1.69 | 0.552 | -1.23 (inactive) | -0.174 | -0.12 |
| COc1ccc([Si](C)(C)[C@@H]2[C@@H](CCO)O[C@]3(C(=O)N(Cc4cccc(N(C=O)c5ccccc5)c4)c4ccccc43)[C@H]2C)cc1 | 0.318 | 0.526 | -0.0784 | -0.126 | 0.199 | 0.835 | 0.787 | -0.198 (inactive) | 0.316 | 0.0524 |
| COCCOC(=O)N1C(=O)[C@@]2(c3cc(C#CCC(C(=O)OC)C(=O)OC)ccc31)[C@H](c1ccc(OCCO)cc1)N1[C@H](c3ccccc3)[C@H](c3ccccc3)OC(=O)[C@H]1[C@@H]2C(=O)NC[C@H](O)c1ccccc1 | -1.25 | 0.501 | -0.0272 | 1.15 | 1.45 | 0.824 | 1.28 | -0.89 (inactive) | -0.158 | -0.521 |
| C=C(CCCC)C(=O)CC[C@H](OC(C)=O)c1ccc(CO)o1 | -0.282 | 0.0494 | -0.0985 | -0.0414 | -0.366 | -0.119 | 0.798 | -0.463 (inactive) | -0.402 | -0.0994 |
| NC(=O)[C@]1(Cc2ccccc2)N=C(c2ccc(OCCCO)cc2)O[C@@H]1c1ccccc1 | 0.207 | -0.911 | 0.0121 | 0.161 | 1.15 | 1.59 | 1.12 | -0.573 (inactive) | 0.503 | -0.214 |
| COc1ccc(C#Cc2ccc3c(c2)[C@]2(C(=O)N3)[C@H](c3ccc(OCCO)cc3)N3[C@H](c4ccccc4)[C@H](c4ccccc4)OC(=O)[C@H]3[C@@H]2C(=O)Nc2nc3ccccc3s2)cc1 | 0.244 | 0.664 | -0.0167 | 0.71 | 1.07 | 2.24 | 1.13 | 3.55 (inactive) | 0.667 | -0.181 |
| C=C(C(=O)CC[C@@H](OC(=O)c1cccnc1)c1ccc(CO)o1)C(C)C | -0.35 | 0.328 | -0.019 | 0.715 | 0.29 | 1.08 | 0.592 | 0.305 (inactive) | 0.337 | 0.0373 |
| C#C[C@H]1Oc2ccccc2S(=O)(=O)N2CCC[C@@H]12 | 0.246 | 0.321 | -0.116 | -0.223 | -0.564 | -0.671 | -0.344 | -0.316 (inactive) | 0.0511 | 0.0373 |

— PubChem BioAssay
